The list is not random: actives were taken first. Their share in the collection is about 2.3%.
Mcl1-Bid inh = disrupts binding of human Mcl-1 to Bid peptide | actives 0.97% (n = 220,000) | Q07820 | inhibition, % at 21.7 µM | TR-FRET Mcl-1/Bid-Dy647 peptide binding, 1536-well;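 active means compounds that cut the binding signal by more than half at the single screening dose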;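 further: His-tagged Mcl-1 with europium anti-His antibody binding Bid BH3 peptide; 0% = Mcl-1 plus peptide wells and 100% = peptide-only wells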
Bim-Mcl-1 = inhibitors of Bim-Mcl-1 interaction, human; Q07820; Bead-based flow cytometry, Bim peptide-Mcl-1 binding; inhibition, % at 10 µM; actives 0.1% (n = 190,000); in the data active means inhibition above about 40%;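 further: 0% = no compound tracer wells and 100% = peptide blocker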
BCLXL inh = blocks human Bcl-xL binding to Bim BH3 peptide; GST-Bcl-xL / FITC-Bim BH3 peptide fluorescence polarization; AID 2129; inhibition, % at 10.9 µM; actives 0.7% (n = 320,000);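 active means inhibition above the mean of all tested compounds plus 3 SD, cutoff set per campaign, cut at about 30% in these data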;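 further: 0% = DMSO wells and 100% = unlabeled Bim-BH3 peptide competitor; inhibitors lower millipolarization by displacing the labeled peptide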
Target sequence (Q07817 whole entry, looked up): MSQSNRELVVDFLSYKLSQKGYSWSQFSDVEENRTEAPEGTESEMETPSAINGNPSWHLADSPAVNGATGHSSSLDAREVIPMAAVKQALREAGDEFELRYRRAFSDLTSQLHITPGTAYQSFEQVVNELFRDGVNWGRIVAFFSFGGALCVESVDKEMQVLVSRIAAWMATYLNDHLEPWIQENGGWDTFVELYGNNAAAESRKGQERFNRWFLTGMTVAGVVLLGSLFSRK
MCL1-BIM inh = disrupts human MCL1 binding to BIM-BH3 peptide. GST-MCL1 / FITC-Bim-BH3 fluorescence polarization. inhibition, % at 10.9 µM. actives 0.68% (n = 320,000). AID 2057;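 active means inhibition above the mean inhibition of all tested compounds plus 3 SD, set per campaign, cut at about 40% in these data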;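 further: 0% = DMSO wells and 100% = unlabeled Bim-BH3 peptide control; higher means more loss of mP so more displacement of Bim peptide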
GLD-1 TGE inh = GLD-1-TGE RNA interaction inhibition (C. elegans) | purified GLD-1 + fluorescein TGE RNA, fluorescence polarization | inhibition, % at 5.96 µM | actives 0.44% (n = 320,000) | AID 2280;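 active means percent inhibition above a per-plate cutoff, the plate mean of test compounds plus 3 SD, cut at about 30% in these data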;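 further: 0% = DMSO wells with GLD-1 and probe and 100% = wells lacking GLD-1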
Target sequence (Q17339 whole entry, looked up): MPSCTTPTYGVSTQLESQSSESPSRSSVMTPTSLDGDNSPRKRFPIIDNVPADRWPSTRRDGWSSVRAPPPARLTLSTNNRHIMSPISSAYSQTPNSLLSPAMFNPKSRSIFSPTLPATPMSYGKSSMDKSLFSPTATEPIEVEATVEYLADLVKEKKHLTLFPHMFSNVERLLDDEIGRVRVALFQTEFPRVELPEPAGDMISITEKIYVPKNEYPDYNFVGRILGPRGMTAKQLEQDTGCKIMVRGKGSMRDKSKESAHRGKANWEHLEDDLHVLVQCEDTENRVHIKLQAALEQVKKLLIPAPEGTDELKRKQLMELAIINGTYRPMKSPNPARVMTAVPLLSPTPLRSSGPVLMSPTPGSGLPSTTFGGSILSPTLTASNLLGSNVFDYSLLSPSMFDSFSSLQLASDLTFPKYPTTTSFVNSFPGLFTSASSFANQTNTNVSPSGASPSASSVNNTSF
Mcl1-Noxa inh = Mcl-1/Noxa interaction inhibition; Q07820; TR-FRET Mcl-1/Noxa peptide binding, 2 h; inhibition, % at 21.7 µM; actives 1.5% (n = 220,000); AID 1022;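 active means compounds that cut the protein-peptide binding signal by more than 50% relative to plate controls in a single-dose test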;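 further: His-tagged Mcl-1 with rhodamine Noxa BH3 peptide and terbium anti-His antibody; 0% = Mcl-1 plus Noxa peptide wells and 100% = peptide-only wells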
BCLXL inh confirm = Bcl-xL (human) inhibition, MCL1 counter-screen confirmation. shares compounds with MCL1-BIM inh. GST-Bcl-xL / FITC-Bim BH3 peptide FP binding. inhibition, % at 10.9 µM. actives 54% (n = 1,700);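 active means inhibition above a cutoff equal to the mean inhibition of all tested compounds plus 3 SD, cut at about 30% in these data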;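 further: 0% = DMSO wells and 100% = unlabeled Bim BH3 control peptide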
MCL1 inh confirm = confirmation of human MCL1 and BIM-BH3 interaction inhibitors. shares compounds with MCL1-BIM inh. GST-MCL1 / FITC-Bim-BH3 fluorescence polarization. inhibition, % at 10.9 µM. actives 61% (n = 1,700). AID 2168;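 active means inhibition above the average of all tested compounds plus 3 SD, cut at about 40% in these data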;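 further: 0% = DMSO wells and 100% = unlabeled Bim-BH3 control peptide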
Starred values were filed as active, the others as inactive; x = no result shown; + = active, no number.

SMILES | Mcl1-Bid inh | Bim-Mcl-1 | BCLXL inh | MCL1-BIM inh | GLD-1 TGE inh | Mcl1-Noxa inh | BCLXL inh confirm | MCL1 inh confirm
Cc1ccc(S(=O)(=O)N2CCC(C(=O)N3CCCC3C(=O)N[C@@H](CC(C)C)C(=O)NCC(N)=O)CC2)cc1 (some centres not stated) | x | x | -2 | -3 | 3 | x | x | x
CC(OC(=O)C1CCC1)C(=O)Nc1cc(Cl)cc(Cl)c1 (configuration not stated) | x | x | 0 | -10 | 2 | x | x | x
Cc1cc2cc(CNC(=O)COc3ccccc3)ccc2n1C | -64 | x | 17 | 17 | 21 | 15 | x | x
NS(=O)(=O)c1ccc(NC(=O)c2ccc(-c3ccccc3)cc2)cc1 | 28 | 5 | x | x | x | -63 | x | x
CCN(CC)C(=O)Oc1ccc2c(c1)O/C(=C\c1ccco1)C2=O | x | x | 2 | 1 | -3 | x | x | x
C=CCOc1ccc(/C=C2\SC(=Nc3cccnc3)NC2=O)cc1 | -4 | x | 64* | 64* | 0 | 37 | 65* | 74*
COc1ccc2c(c1)CCN1C2CCN2C(=O)CCC21 (configuration not stated) | -10 | x | 45* | 56* | 21 | 4 | 19 | 16
Nc1nnc(CC(=O)N/N=C/c2ccc(-c3ccccc3Cl)o2)s1 | -2 | -8 | 12 | 4 | -3 | 35 | x | x
COc1ccc2c(c1)c1nc3ccccc3nc1n2CC(=O)OC(C)C | 17 | 0 | 60* | 59* | 8 | 7 | 106* | 140*
O=C(O)c1cc([N+](=O)[O-])ccc1NCc1ccccc1Cl | 13 | -1 | 10 | 5 | 5 | 0 | x | x
CC(=O)/C(=N\Nc1ccccc1Cl)Sc1cccc2cccnc12 | -29 | -3 | 6 | 2 | 3 | 11 | x | x
COc1cccc(C(N)=O)c1OC(=O)Cc1ccccc1F | x | x | 4 | 11 | -3 | x | x | x
O=S(=O)(NCc1ccco1)c1cccc2cccnc12 | -13 | 10 | 12 | 154* | 4 | 13 | 20 | 29
COc1cc(NC(C)CCCN)c2ncccc2c1 (configuration not stated) | x | x | 44* | 53* | -47 | x | 32* | 50*
CC1(C)CC(=O)C(C=Nc2cccnc2/N=C/C2=C(O)CC(C)(C)CC2=O)=C(O)C1 | -52 | -1 | 58* | 63* | 118* | -55 | 8 | 2
COc1ccccc1CN(C)C(=O)c1cccc(S(=O)(=O)N2CCCc3ccccc32)c1 | x | x | 1 | 1 | 2 | x | x | x
COc1ccc(OC)c(-c2c3cc(O)c(=O)cc-3oc3cc(O)c(O)cc23)c1 | -1 | -116 | 111* | 118* | 76* | 91* | 120* | 133*
CN(C)c1ccc(N2C(=O)CSC2=S)cc1 | -7 | 1 | 39* | 46* | 0 | 1 | 14 | 13
NNc1nc(C(F)(F)F)nc2ccccc12 | -33 | -1 | -10 | -14 | 2 | 11 | x | x
O=c1oc2c(O)c(O)cc3c(=O)oc4c(O)c(O)cc1c4c23 | 76* | 10 | 74* | 97* | 8 | 86* | 79* | 98*
CC(C)OC(=O)c1c2c(n3ccccc13)C(=O)c1ccccc1C2=O | -6 | 8 | 89* | 122* | -7 | -4 | 136* | 151*
CCn1c(SCC(=O)N/N=C/C=C\c2ccco2)nc2ccccc21 | -42 | -3 | 15 | 48* | -2 | 18 | 17 | 34
COc1ccccc1N(CC(=O)NCc1ccco1)S(=O)(=O)c1ccc(C)cc1 | x | x | 11 | 47* | -1 | x | 33* | 79*
CCC(C(=O)O)n1c2ccccc2c2cn[nH]c(=O)c21 (configuration not stated) | x | x | 11 | 11 | -5 | x | x | x
COc1ccc(S(=O)(=O)Nc2nc3ccccc3nc2Nc2cccc(C(=O)O)c2)cc1 | x | x | 7 | 4 | 1 | x | x | x
SMILES | Mcl1-Bid inh | Bim-Mcl-1 | BCLXL inh | MCL1-BIM inh | GLD-1 TGE inh | Mcl1-Noxa inh | BCLXL inh confirm | MCL1 inh confirm
CCOC(=O)Nc1ccc(NCc2ccc(F)cc2)nc1N | x | x | 141* | 191* | 132* | x | 36* | 31
Cc1ccc(-c2cc(C(=O)NCc3ccco3)c3ccccc3n2)o1 | 1 | 0 | 20 | 51* | 22 | 66* | 30* | 58*
O=C(CCO)c1ccc(O)cc1 | -23 | -5 | 17 | 75* | 16 | 78* | 37* | 80*
CN(C)/C=C1\C=C2C(=O)c3ccccc3N2C1=O | -48 | x | 109* | 116* | 91* | -199 | 115* | 121*
CCN(CC)C(=O)Cn1cc(S(=O)(=O)CC(=O)Nc2cc(OC)ccc2OC)c2ccccc21 | x | x | 3 | 4 | 1 | x | x | x
COc1ccc(C(CNC(=O)Nc2ccccc2)N2CCN(C)CC2)cc1 (configuration not stated) | x | x | -1 | 46* | 0 | x | 7 | 13
O/N=C/c1cn(-c2ccccc2)nn1 | -3 | 0 | 0 | 4 | 10 | -8 | x | x
Oc1cc2c(cc1O)[C@H]1c3ccc(O)c(O)c3OC[C@@]1(O)C2 | x | x | 28 | 57* | 24 | x | 76* | 108*
COc1ccccc1-n1nnnc1SCC(=O)Nc1ccc(C)c(N)c1 | x | x | 141* | 139* | 93* | x | 25 | 22
COC(=O)CCC(=O)OC1(C)C(=O)C=C2C=C(C3CC3)N(c3ccc(CO)cc3)C=C2C1=O (configuration not stated) | x | x | 64* | 94* | 45* | x | 46* | 64*
COc1ccc(CNC(=O)Cn2ncn3c(cc4ccccc43)c2=O)cc1 | -5 | x | -2 | 4 | 1 | 3 | x | x
CCOC(=O)c1ccc(NC(=O)c2ccccc2[N+](=O)[O-])cc1 | -33 | -2 | 0 | -3 | 2 | 4 | x | x
CN(CC(=O)Nc1ccccc1Cl)C(=O)COC(=O)c1ccccc1[N+](=O)[O-] | x | x | 0 | -7 | 5 | x | x | x
Cc1ccc2c(c1)C1CC(C)(O2)N(c2cccc(C(=O)NC3CCN(Cc4ccccc4)CC3)c2)C(=O)N1 (configuration not stated) | x | x | 7 | 13 | -4 | x | x | x
CCOC(=O)c1c(C)[nH]c(C2=NNC(=Nc3ccc(OCC)cc3)SC2)c1C | -65 | -7 | 77* | 70* | 17 | -22 | 21 | 13
O=C(c1ccco1)N1CCN(Cc2cccnc2)CC1 | 51* | 0 | 6 | 5 | 9 | -24 | x | x
CC(C)C(C)NC(=O)CN1C(=O)NC(c2ccccc2)(c2ccccc2)C1=O (configuration not stated) | x | x | 3 | 2 | 13 | x | x | x
O=C(Cn1cc(SCc2ccc(F)cc2)c2ccccc21)N1CCOCC1 | -24 | -5 | 10 | 4 | 8 | -7 | x | x

High-throughput results as filed in PubChem BioAssay.
